Screens from PubChem BioAssay.
Shown are actives, neighbours in structure and some others; about 0.68% of the full set was active somewhere.
Sa RN4220 lethal – S. aureus RN4220 growth inhibition. OD600, 16 h. inhibition, % (no concentration beside the values). hit rate 0.33% among 330,000. AID 1259311; in the data active means inhibition above about 85%
ugtP null kill – compounds lethal to S. aureus RN4220 ugtP deletion mutant; OD600 growth, 16 h; growth inhibition, % (test concentration not listed); hit rate 0.54% among 330,000; in the data active means growth inhibition above about 68%
Mtb hypoxia rep – reduces hypoxia-regulated biosensor signal in M. tuberculosis; M. tuberculosis hypoxia-regulated fluorescent reporter, fluorescence; fluorescence inhibition, % (concentration not given with the values); hit rate 0.1% among 300,000; AID 1159583; in the data active means fluorescence inhibition mostly above about 23%, no sharp cut-off; inactive means mostly below about 17%
Hits are given with their value; . = inactive; / = no result given.

SMILES | Sa RN4220 lethal | ugtP null kill | Mtb hypoxia rep
COC(=O)C1=C(C)N(Cc2ccccc2)C(=NCc2cc(OC)c(OC)c(OC)c2)NC1c1ccc(Br)cc1 (stereo not given) | . | . | .
CCCCC(CC(=O)c1ccccc1)C(OC(C)=O)C(=O)Oc1c(C(C)C)cccc1C(C)C (stereo not given) | . | . | .
COCCNC(=O)C(C)C1C[C@]1(C)C(NC(=O)OCc1ccccc1)c1ccccc1 (stereo not given in full) | . | . | .
Cc1ccc(S(=O)(=O)N(c2nc(N(C)C)nc(N(C)C)n2)n2cnnc2)cc1 | 94 | 98 | .
Cc1ccc(S(=O)(=O)Nc2nc(-c3ccccc3)cs2)cc1 | . | . | .
COc1ccc(OC)c(C(O)=CC(=O)C(=O)Nc2cc(C)ccc2OC)c1 | . | . | .
CC1(C)CC(=O)C2=C(C1)NC(Nc1nc3ccccc3o1)=NC2c1ccccn1 (stereo not given) | . | . | .
COc1ccc(CN2CC(=O)N3C4c5cc(C)ccc5OCC4C(c4ccccc4)[C@]3(C)C2=O)cc1 (stereo not given in full) | . | . | .
C[N+]([O-])=CC1C(=O)CCCC1=O | . | . | .
C=C(C)CNC(=S)NNC(=O)CCn1c2cc(Cl)ccc2c2ccc(Cl)cc21 | . | . | .
COc1ccccc1CN=Cc1[nH]c2ccc(Br)c(Cl)c2c1O | . | . | .
COc1cc(/C=C/c2nc3ccccc3c(=O)n2-c2ccccc2O)ccc1O | 93.0 | 99.4 | /
Clc1ccc(-c2nc3ccccc3nc2-c2ccccc2)cc1 | . | 88.7 | .
CC(C)CC(NC(=O)c1[nH]cnc1C(=O)Nc1ccc(CNC(=O)OC(C)(C)C)cc1)C(=O)OC(C)(C)C (stereo not given) | . | . | .
Cc1ccccc1-n1c(/C=C/c2ccccn2)nc2ccccc2c1=O | . | . | .
CCCCCCn1c(=O)c(C(=O)Nc2nc(CC(=O)OCC)cs2)c(O)c2ccccc21 | . | . | /
FC(F)(F)c1cccc(NC(=S)Nc2ccc(Cl)c(Cl)c2)c1 | 100.8 | 100.6 | .
Cn1c(COc2ccccc2)nnc1SCC(=O)NC1CCCC1 | . | . | .
NS(=O)(=O)c1ccc2c(c1)C(=NO)c1cc(S(N)(=O)=O)ccc1-2 | . | . | .
S=C(NCc1ccncc1)Nc1ccc(Cl)c(Cl)c1 | . | . | .
Brc1ccc(-c2ccc(C=NNc3nc(N4CCOCC4)nc(N4CCOCC4)n3)o2)cc1 | . | . | .
COC(=O)C1=C(C)N(Cc2ccccc2)C(=NCCN2CCOCC2)NC1CCc1ccccc1 (stereo not given) | . | . | .
O=C(c1ccccc1)c1cc([N+](=O)[O-])ccc1N1CCOCC1 | . | . | .
CC=CC=CC(=O)Nc1cccc(C2=NOC3(C2)CC(C(N)=O)N(C(=O)c2ccc(Cl)cc2)C3)c1 (stereo not given) | . | . | .
COc1ccc(OC)c(NC(=O)c2nnn(CCc3ccccc3)c2N)c1 | . | . | /
SMILES | Sa RN4220 lethal | ugtP null kill | Mtb hypoxia rep
CC(=O)N1CCN(c2ccc(NC(=O)c3ccccc3)cc2)CC1 | . | . | .
COCCNC(=O)N1C2CCC1C(C(=O)OC)=C(c1ccc(OC)c(OC)c1)C2 (stereo not given) | . | . | .
CC(C)CCn1c2ccccc2c2cc(CC(N)=O)ccc21 | . | 83.5 | .
CCCC=C1CCCOC(C(=O)NCc2ccccn2)(C(F)(F)F)C1 (stereo not given) | . | . | .
C#CCOCCOCCOCCNc1nc(N2CCN(C(=O)CCCCCCCCCCNC(=O)Cn3cc(CC(C)O)nn3)CC2)nc(N2CCN(C(=O)CCCCCCCCCCNC(=O)C(CCC(=O)O)n3cc(CCCCCN)nn3)CC2)n1 (stereo not given) | . | . | .
Cc1ccccc1NC(=O)c1ccc([N+](=O)[O-])o1 | . | . | .
CCC1Oc2ccccc2N(CC(=O)NC2CCCC2)C1=O (stereo not given) | . | . | .
Cc1oc2c(c1C(=O)NCc1cccnc1)C(=O)c1ccccc1C2=O | 91.3 | . | .
CCOc1cc(C=NNC(=O)COc2ccc(Cl)cc2)ccc1OS(=O)(=O)c1ccccc1 | . | . | .
CN1C(=O)C2(C(C#N)=C(N)Oc3n[nH]c(-c4ccc(Cl)cc4)c32)c2ccccc21 (stereo not given) | 98 | . | /
COc1ccccc1C=NNC(=O)c1nnn(-c2nonc2N)c1CSC1=NCCS1 | . | . | .
Cc1ccc(-c2cc(C(=O)NCCCN3CCOCC3)c3ccc(Cl)c(C)c3n2)cc1 | . | . | .
O=c1c2ccccc2c(C=NNS(=O)(=O)c2ccccc2)c(O)n1-c1ccccn1 | . | . | .
O=c1ccsn1Cc1ccccc1 | . | 88 | .
C=CCn1c(O)c(C2=c3ccccc3=NC2=O)c2ccccc21 | 96.9 | 97.8 | .
CCCCCCn1c(=O)c(C(=O)Nc2ncccc2O)c(O)c2ccccc21 | . | . | .
Cc1cccc(NC(=O)c2ccc([N+](=O)[O-])o2)n1 | . | . | .
CC(C)(C)C(=O)Nc1ccc2c(c1)OCCOCCOc1cc(NC(=O)C(C)(C)C)ccc1OCCOCCO2 | . | . | 36
CC1CCC(C(C)C)C(OC(=O)Cn2c(-c3ccc(Br)cc3)[n+](C)c3ccccc32)C1 (stereo not given) | 100 | 100 | /
COc1ccc(-n2nnnc2CNC(=O)C(=O)c2c[nH]c3ccccc23)cc1 | . | . | .
CC(C)(C)OC(=O)NC(C=Cc1ccccc1)C(=O)OC(C)(C)C (stereo not given) | . | . | .
CCCCCCCCCCCCCCCC[n+]1ccc(C=NO)cc1 | 100.6 | 100.6 | .
CCCCCCCCCC(=O)NNC(=O)c1c(O)c2ccccc2n(CC)c1=O | 96.6 | 100.7 | .
CCC(=O)OCCNc1cc(SCCC(=O)OC)c2nonc2c1[N+](=O)[O-] | . | . | .
Cc1cccc(-n2c(/C=C/c3ccc([N+](=O)[O-])o3)nc3ccccc3c2=O)c1 | . | 99 | .
SMILES | Sa RN4220 lethal | ugtP null kill | Mtb hypoxia rep
CC(C)Oc1ccc(C(=O)Nc2ccc(N3CCN(C(=O)c4ccco4)CC3)cc2)cc1 | . | . | .
C#CCOCCOCCOCCNc1nc(N2CCN(C(=O)Cn3cc(CC(C)O)nn3)CC2)nc(N2CCN(C(=O)C(C)n3cc(CCCN=C(N)N)nn3)CC2)n1 (stereo not given) | . | . | .
c1csc(-c2nc3c4ccccc4c4ccccc4c3[nH]2)c1 | . | 89.7 | .
CN1CCN(c2ccc(NC(=S)NC(=O)c3cccc4ccccc34)cc2)CC1 | . | 95 | .
CC1(C)SC2C(NC(=O)Cc3ccccc3)C(=O)N2C1C(=O)O (stereo not given) | 100 | 99 | .
COc1ccc(C(=O)NC(=S)NNC(=O)c2ccncc2)cc1Br | . | . | .
CN1/C(=C\C(=O)Nc2ccc(Br)cc2)C(C)(C)c2ccccc21 | 94 | 96 | .
c1ccc(CNc2nc(NCc3ccccc3)c3ccccc3n2)cc1 | 91.9 | 100.6 | .
COC(=O)c1cc2c(ccn2-c2ccc(F)cc2)n1CC(C)C | . | . | .
O=C(Nc1ccccc1)c1ccccc1NS(=O)(=O)c1ccc(Cl)s1 | 87 | 92 | .
Cc1ccc(C(=O)NC(=S)Nc2ccc(N3CCOCC3)cc2)cc1C | . | . | .
CN(C)C(=NS(=O)(=O)c1ccc(F)cc1)c1ccccc1 | . | . | .
COc1ccc(C=NOCc2ccc(Br)cc2)c(OC)c1 | . | 87 | .
CC1(C(=O)NN=Cc2ccccc2)CC1(Cl)Cl (stereo not given) | . | . | .
O=C(CC1CC=CCCC(=O)OC(c2ccccc2)CNC1=O)NC(CO)Cc1ccccc1 (stereo not given) | . | . | .
COc1ccc(CC2CN3C(=NCC3C)N2CCNC(=O)c2ccc(C)c(Br)c2)cc1 (stereo not given) | . | . | .
